# PubChem BioAssay (NCATS)
# Results filed as inconclusive are left out. Where a call stands in place of a potency, no number is given. For part of these data: Measured potencies and affinities stand elsewhere. The source made the active and inactive calls.
# How the values were obtained:
# [1] = Ebola virus entry assay, green fluorescence channel
# [2] = Ebola virus entry assay, blue channel fluorescence
# [3] = Ebola virus entry assay, green fluorescence channel; remark: listed apart in the source
# [4] = Ebola virus entry assay, ratio channel readout
# [5] = Ebola virus entry assay, blue channel fluorescence; remark: listed apart in the source
# [6] = Ebola virus entry assay, ratio channel
# [7] = Ebola virus entry assay, reporter ratio channel; AC50: Channel type: primary unless noted; outcome: Channel type: primary unless noted
# [8] = Ebola virus entry cell assay, ratio channel
# [9] = Ebola virus entry assay, green channel fluorescence
# [10] = Ebola virus entry assay, blue channel fluorescence; remark: listed apart in the source
# [11] = Ebola virus entry assay, blue channel (ratio component)
# [12] = Ebola virus entry reporter assay, green channel fluorescence
# [13] = High-throughput drug toxicity screening in the BPDCN cell line Gen2.2 (AID 1224824); settings: Gen2.2 BPDCN cells; at 45.8 µM (top of the series);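 note: cells exposed to compounds for 48 h before reading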
# Outline: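 CellTiter-Glo luminescence after 48 h compound exposure of Gen2.2 cells; percent activity set with DMSO as 100% and bortezomib (9.2 uM final) as 0%. Cells seeded at 500 per well, RPMI + 10% FBS, 37 °C.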
# [14] = High-throughput drug toxicity screening in the BPDCN cell line Cal-1 (AID 1224825); settings: Cal-1 BPDCN cell viability, qHTS; at 45.8 µM (top of the series)
# Outline: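 Viability of the BPDCN line Cal-1 is measured as ATP-based luminescence (CellTiter-Glo) following 48 h incubation with compounds. Percent activity uses DMSO-treated wells as 100% and 9.2 uM bortezomib as 0%.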
# [15] = qHTS assay for measurement of the activity of small molecule inhibitors on Zika virus induced Caspase-3 activity in human iPSC derived neural progenitor cells (hNPCs) (AID 1224857; active = well fitted inhibition curve with a large enough effect; note: nearly all actives have a fitted effect of over 65% in size); settings: hNPCs ZIKV-induced caspase-3/7, Caspase-Glo luminescence, 6 h; series mostly up to 45.7 µM
# Outline: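 In medium with heparin 2 ug/ml and cyclopamine 2 uM, hNPCs (350 cells/well) received compound for one hour and then Zika virus at 2 FFU/cell; caspase activity was measured by Caspase-Glo 3/7 luminescence 6 h post-infection.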
# [16] = qHTS assay for measurement of the activity of small molecule inhibitors on Zika virus induced Caspase-3 activity in human astrocytoma cells (AID 1224859; active = well fitted inhibition curve with a large enough effect); settings: SNB-19 ZIKV-induced caspase-3/7, luminescence, 6 h; series mostly up to 45.7 µM
# Outline: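 A cell-based luminescent caspase-3/7 assay used SNB-19 cells infected with ZIKV (2 FFU/cell) for 6 h following 1 h compound pretreatment.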
# [17] = qHTS Screen of the MIPE 4.0 Collection Against Ewings Sarcoma (RDES) (AID 1259252; active = well fitted inhibition curve with a large enough effect; note: potency is the fitted concentration of half-maximal effect; nearly all actives have a fitted effect of over 35% in size); settings: RD-ES Ewing sarcoma viability, CellTiter-Glo, 48 h; series mostly up to 45.8 µM
# Outline: (§1)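 Compound titrations go onto adherent log-phase cells 4 h after seeding, incubate 48 h at 37C, then CellTiter-Glo luminescence reports viability relative to DMSO and cell-free controls.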
# [18] = qHTS Screen of the MIPE 4.0 Collection Against Ewings Sarcoma (TC32) (AID 1259256; active = well fitted inhibition curve with a large enough effect; note: nearly all actives have a fitted effect of over 45% in size); settings: TC32 Ewing sarcoma viability, CellTiter-Glo, 48 h; series mostly up to 45.8 µM
# Outline: as §1
structure (smiles),measurement,setting,value
CC[C@@H]([C@H](C)O)n1ncn(-c2ccc(N3CCN(c4ccc(OC[C@@H]5CO[C@@](Cn6cncn6)(c6ccc(F)cc6F)C5)cc4)CC3)cc2)c1=O,efficacy,[1],27.6% (inactive)
same,AC50,[2],10 µM (active)
same,outcome,[3],inactive
same,outcome,[4],inactive
same,AC50,[5],4.47 µM (active)
same,AC50,[6],3.98 µM (active)
same,AC50,[7],3.98 µM (active)
same,AC50,[8],8.91 µM (active)
CCN(CC)CCCC(C)Nc1ccnc2cc(Cl)ccc12 (stereo unspecified),efficacy,[1],34.3% (inactive)
same,AC50,[2],3.98 µM (active)
same,outcome,[3],inactive
same,AC50,[4],2.82 µM (active)
same,AC50,[5],1.26 µM (active)
same,AC50,[6],1.12 µM (active)
same,AC50,[7],1.12 µM (active)
same,AC50,[8],2.82 µM (active)
CN(C)c1cc(NC(=O)CNC(C)(C)C)c(O)c2c1C[C@@H]1C[C@H]3[C@H](N(C)C)C(=O)C(C(N)=O)=C(O)[C@@]3(O)C(=O)C1=C2O,efficacy,[1],47.7% (inactive)
same,outcome,[2],inactive
same,outcome,[3],inactive
same,outcome,[4],inactive
same,AC50,[5],8.91 µM (active)
same,AC50,[6],8.91 µM (active)
same,AC50,[7],8.91 µM (active)
same,outcome,[8],inactive
O=C1Cc2cc(CCN3CCN(c4nsc5ccccc45)CC3)c(Cl)cc2N1,efficacy,[1],34% (inactive)
same,outcome,[2],inactive
same,outcome,[3],inactive
same,outcome,[4],inactive
same,AC50,[5],22.4 µM (active)
same,AC50,[6],17.8 µM (active)
same,AC50,[7],17.8 µM (active)
same,AC50,[8],15.8 µM (active)
CCC(=O)O[C@H]1[C@H](O[C@@H]2[C@@H](C)[C@H](O[C@H]3C[C@@](C)(OC)[C@@H](O)[C@H](C)O3)[C@@H](C)C(=O)O[C@H](CC)[C@@](C)(O)[C@H](O)[C@@H](C)C(=O)[C@H](C)C[C@@]2(C)O)O[C@H](C)C[C@@H]1N(C)C,efficacy,[1],131% (inactive)
same,outcome,[2],inactive
same,outcome,[3],inactive
same,outcome,[4],inactive
same,AC50,[5],14.1 µM (active)
same,AC50,[6],11.2 µM (active)
same,AC50,[7],11.2 µM (active)
same,outcome,[8],inactive
CNCC[C@@H](Oc1ccccc1C)c1ccccc1,efficacy,[1],103% (inactive)
same,outcome,[2],inactive
same,outcome,[3],inactive
same,outcome,[4],inactive
same,AC50,[5],10 µM (active)
same,AC50,[6],10 µM (active)
same,AC50,[7],10 µM (active)
same,AC50,[8],17.8 µM (active)
O[C@@H](c1cc(C(F)(F)F)nc2c(C(F)(F)F)cccc12)[C@H]1CCCCN1,efficacy,[1],-219% (inactive)
same,AC50,[2],7.94 µM (active)
same,outcome,[3],inactive
same,AC50,[4],5.63 µM (active)
same,AC50,[5],1.58 µM (active)
same,AC50,[6],1.58 µM (active)
same,AC50,[7],1.58 µM (active)
same,AC50,[8],5.62 µM (active)
COc1cc2nc(N3CCN(C(=O)C4COc5ccccc5O4)CC3)nc(N)c2cc1OC (stereo unspecified),efficacy,[1],97.9% (inactive)
same,outcome,[2],inactive
same,outcome,[3],inactive
same,outcome,[4],inactive
same,AC50,[5],15.8 µM (active)
same,AC50,[6],15.8 µM (active)
same,AC50,[7],15.8 µM (active)
same,outcome,[8],inactive
Cc1nc2n(c(=O)c1CCN1CCC(c3noc4cc(F)ccc34)CC1)CCC[C@H]2O,efficacy,[1],18.4% (inactive)
same,outcome,[2],inactive
same,outcome,[3],inactive
same,outcome,[4],inactive
same,outcome,[5],inactive
same,outcome,[9],inactive
same,outcome,[10],inactive
same,outcome,[7],inactive
same,outcome,[11],inactive
same,outcome,[8],inactive
O=C1N=C(O)CN1/N=C/c1ccc(-c2ccc([N+](=O)[O-])cc2)o1,efficacy,[1],24% (inactive)
same,outcome,[2],inactive
same,outcome,[3],inactive
same,outcome,[4],inactive
same,outcome,[5],inactive
same,outcome,[9],inactive
same,outcome,[10],inactive
same,outcome,[7],inactive
same,outcome,[11],inactive
same,outcome,[8],inactive
N[C@@H](Cc1ccc(N(CCCl)CCCl)cc1)C(=O)O,efficacy,[1],12.7% (inactive)
same,outcome,[2],inactive
same,outcome,[3],inactive
same,outcome,[4],inactive
same,outcome,[5],inactive
same,outcome,[9],inactive
same,outcome,[10],inactive
same,outcome,[7],inactive
same,outcome,[11],inactive
same,outcome,[12],inactive
same,outcome,[8],inactive
same,"cell viability, % of control (lower = more cytotoxic)",[13],5.36%
same,viability (% of control),[14],4.8%
same,Potency,[15],inactive
same,outcome,[16],inactive
same,Potency,[17],5.26 µM (active)
same,Potency,[18],inactive
CO[C@]12CC[C@@]3(C[C@@H]1[C@](C)(O)C(C)(C)C)[C@@H]1Cc4ccc(O)c5c4[C@@]3(CCN1CC1CC1)[C@H]2O5,efficacy,[1],-151% (inactive)
same,outcome,[2],inactive
same,outcome,[3],inactive
same,outcome,[4],inactive
same,AC50,[5],5.62 µM (active)
same,AC50,[6],3.16 µM (active)
same,AC50,[7],3.16 µM (active)
same,outcome,[8],inactive
same,Potency,[15],inactive
same,outcome,[16],inactive
O=C(NCCN1CCOCC1)c1ccc(Cl)cc1,efficacy,[1],-15.2% (inactive)
same,outcome,[2],inactive
same,outcome,[3],inactive
same,outcome,[4],inactive
same,outcome,[5],inactive
same,outcome,[9],inactive
same,outcome,[10],inactive
same,outcome,[7],inactive
same,outcome,[11],inactive
same,outcome,[8],inactive
O=C1NC(=O)C(c2ccccc2)(c2ccccc2)N1,efficacy,[1],9.61% (inactive)
same,outcome,[2],inactive
same,outcome,[3],inactive
same,outcome,[4],inactive
same,outcome,[5],inactive
same,outcome,[9],inactive
same,outcome,[10],inactive
same,outcome,[7],inactive
same,outcome,[11],inactive
same,outcome,[12],inactive
same,outcome,[8],inactive
NC12CC3CC(CC(C3)C1)C2,efficacy,[1],15% (inactive)
same,outcome,[2],inactive
same,outcome,[3],inactive
same,outcome,[4],inactive
same,outcome,[5],inactive
same,outcome,[9],inactive
same,outcome,[10],inactive
same,outcome,[7],inactive
same,outcome,[11],inactive
same,outcome,[12],inactive
same,outcome,[8],inactive
Nc1cc(-c2ccncc2)c[nH]c1=O,efficacy,[1],26.8% (inactive)
same,outcome,[2],inactive
same,outcome,[3],inactive
same,outcome,[4],inactive
same,outcome,[5],inactive
same,outcome,[9],inactive
same,outcome,[10],inactive
same,outcome,[7],inactive
same,outcome,[11],inactive
same,outcome,[12],inactive
same,outcome,[8],inactive
COc1ccc(Cl)cc1C(=O)NCCc1ccc(S(=O)(=O)NC(=O)NC2CCCCC2)cc1,efficacy,[1],15.6% (inactive)
same,outcome,[2],inactive
same,outcome,[3],inactive
same,outcome,[4],inactive
same,outcome,[5],inactive
same,outcome,[9],inactive
same,outcome,[10],inactive
same,outcome,[7],inactive
same,outcome,[11],inactive
same,outcome,[8],inactive
O=P1(NCCCl)OCCCN1CCCl (stereo unspecified),efficacy,[1],14.4% (inactive)
same,outcome,[2],inactive
same,outcome,[3],inactive
same,outcome,[4],inactive
same,outcome,[5],inactive
same,outcome,[9],inactive
same,outcome,[10],inactive
same,outcome,[7],inactive
same,outcome,[11],inactive
same,outcome,[12],inactive
same,outcome,[8],inactive
same,"cell viability, % of control (lower = more cytotoxic)",[13],49.3%
same,viability (% of control),[14],20.1%
same,Potency,[15],inactive
same,outcome,[16],inactive
same,Potency,[18],inactive
COC(=O)C(c1ccccc1Cl)N1CCc2sccc2C1 (stereo unspecified),efficacy,[1],27.9% (inactive)
same,outcome,[2],inactive
same,outcome,[3],inactive
same,outcome,[4],inactive
same,outcome,[5],inactive
same,outcome,[9],inactive
same,outcome,[10],inactive
same,outcome,[7],inactive
same,outcome,[11],inactive
same,outcome,[8],inactive
CC[C@@H](CO)NCCN[C@@H](CC)CO,efficacy,[1],-17.1% (inactive)
same,outcome,[2],inactive
same,outcome,[3],inactive
same,outcome,[4],inactive
same,outcome,[5],inactive
same,outcome,[9],inactive
same,outcome,[10],inactive
same,outcome,[7],inactive
same,outcome,[11],inactive
same,outcome,[12],inactive
same,outcome,[8],inactive
CC(=O)OCC(CCn1cnc2cnc(N)nc21)COC(C)=O,efficacy,[1],17.3% (inactive)
same,outcome,[2],inactive
same,outcome,[3],inactive
same,outcome,[4],inactive
same,outcome,[5],inactive
same,outcome,[9],inactive
same,outcome,[10],inactive
same,outcome,[7],inactive
same,outcome,[11],inactive
same,outcome,[8],inactive
c1cnc2cc3c(cc2n1)C1CNCC3C1,efficacy,[1],-29.9% (inactive)
same,outcome,[2],inactive
same,outcome,[3],inactive
same,outcome,[4],inactive
same,outcome,[5],inactive
same,outcome,[9],inactive
same,outcome,[10],inactive
same,outcome,[7],inactive
same,outcome,[11],inactive
same,outcome,[8],inactive
C[C@@H](c1ncncc1F)C(O)(Cn1cncn1)c1ccc(F)cc1F (stereo partly specified),efficacy,[1],-14.3% (inactive)
same,outcome,[2],inactive
same,outcome,[3],inactive
same,outcome,[4],inactive
same,outcome,[5],inactive
same,outcome,[9],inactive
same,outcome,[10],inactive
same,outcome,[7],inactive
same,outcome,[11],inactive
same,outcome,[8],inactive
